The source of these data is PubChem BioAssay AID449762 (Southern Research Specialized Biocontainment Screening …, 2010).

Hit rate of the full screen: of about 330,000 compounds, about 1,900 (0.58%) were called active. Inconclusive results (about 4%) are left out. The list is a sample of the results. Potency and affinity values are given separately. A number with no mark means an inactive call. Rule as the data show it: inconclusive = inhibition above about 70% without an active follow-up result; inactive = below that.

The experiment is described as follows: M. tuberculosis growth inhibition, HTS (AID 449762).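 Also: bacterial growth assessed after seven days of incubation.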 As to conditions: M. tuberculosis H37Rv growth inhibition, 7H9 media; at 25 µM; stronger effect = higher value.
Turning to `Cc1oc2nc(SCC(=O)NC3CCCCC3)nc(N)c2c1C`, the inhibition is 3.18%. Turning to `COc1cccc(CC2(CO)CCCN(Cc3cc4ccccc4[nH]3)C2)c1` (stereo not given), the inhibition is 10.5%. The same measure for `COc1cccc(CC2(CO)CCCN(Cc3ccc(C)s3)C2)c1` (stereo not given): 1.24%; for `COc1ccccc1CCNC(=O)CCSc1nc(-c2ccco2)cc(C(F)(F)F)n1`: -1.55%; for `CCCN=Cc1sc2ccc(OCC)cc2c1O`: -4.1%.

`Cc1cccc(NC(=O)/C(C#N)=C\c2cccnc2)c1`: the inhibition was -10.8%. Under `COc1cc2nc(CN3CC=C(c4ccccc4)CC3)[nH]c(=O)c2cc1OC` stands 3.16%. Under `NC(=O)C1CCN(Cc2nc3cc(C(F)(F)F)ccc3c(=O)[nH]2)CC1` stands 2.7%; under `COc1ccc(CCNC(=O)CCNS(=O)(=O)c2cccc3nonc23)cc1OC`, 2.46%; under `COC(=O)/C=C1/S/C(=N/NC(=O)c2ccccc2)NC1=O`, -1.82%. Consider `O=C(CN1CCCCC1)N/N=C/c1ccccc1OCc1ccccc1`, for which the inhibition was -1.99%. Under `Cn1c(=O)c2c(ncn2CC(=O)Nc2ccccc2Sc2ccccc2)n(C)c1=O` stands -2.88%; under `CN(C)C(=O)c1cc(C(=O)c2ccc(F)cc2C(F)(F)F)c[nH]1`, -3.23%.

`CCSc1nnnn1-c1ccccc1`: the inhibition is 3.88%.

For `c1ccc(-n2nnnc2SCCCSc2nc3ccccc3s2)cc1`, the inhibition was -4.17%. For `N#Cc1ccccc1OCC(=O)N1CCc2ccccc2C1`, the inhibition is -4.88%. On to `Cc1ccc(-c2nnc(NCc3nc4ccccc4[nH]3)c3ccccc23)cc1S(=O)(=O)N1CCOCC1`, for which the inhibition was 63.7%. Under `Cc1nc(-c2ccccc2)sc1C(=O)CSc1ccc(Cl)cc1` stands -5.11%; under `c1ccc2c(c1)OCc1cn[nH]c1-2`, -2.59%. Under `Cc1ccc(/C=C/c2nnc(-c3ccccc3)o2)cc1` stands -11.8%. The same measure for `CCOC(=O)CSc1[nH]c2cc(OC)ccc2c1[N+](=O)[O-]`: 6.24%; for `COC(=O)CSc1[nH]c2ccccc2c1[N+](=O)[O-]`: -2.39%; for `CN(C)CCOc1ccc2ccccc2c1`: 2.98%. Consider `CN(C)CCOc1ccc(C(C)(C)c2ccccc2)cc1`, for which the inhibition was -3.02%. For `COc1ccccc1NC(=O)Nc1ccc(F)c(F)c1`, the inhibition was 0.47%. As to `CCc1nnc(NS(=O)(=O)c2ccc(N/C=C\C(=O)c3ccc4ccccc4c3)cc2)s1`, the inhibition was -6.64%. As to `CCc1nnc(NS(=O)(=O)c2ccc(N/C=C/C(=O)c3ccc(OC)cc3)cc2)s1`, the inhibition is 4.48%.

For `Cn1c(=O)c2c(SCC(=O)Nc3nccs3)nc(C3CC3)nc2n(C)c1=O`, the inhibition was -1.82%. The same measure for `Cc1ccc(C2=NS(=O)(=O)N(C)C(C(=O)Nc3cc(C)n(CC(=O)N4CCCCC4)n3)=C2)cc1`: -4.07%. The same measure for `Cc1cccc(N=C2C(=O)Nc3c(Cl)cccc32)c1`: 6.57%. As for `Cc1ccc(NC(=O)CSc2nc3ccccc3c3nc(CCn4cncc4C)nn23)c(C)c1`, the inhibition was 9.55%. The same measure for `Cc1ccccc1NC(=O)CSc1nc2ccccc2c2nc(CCn3cncc3C)nn12`: 6.6%. Under `O=C(NCc1ccc2c(c1)OCO2)c1ccc(C2SCC(=O)N2Cc2ccco2)cc1` (stereo not given) stands -7.71%; under `COc1ccc(C(=O)NCc2ccc3c(c2)OCO3)cc1`, -0.3%.

With `COc1cc2c(cc1NC(=O)CN1CCN(S(=O)(=O)c3ccc(C)cc3)CC1)oc1ccccc12`, the inhibition was -6.72%. The same measure for `O=c1c2c(nc3nc(NCc4cccc(Cl)c4)[nH]n13)CCC2`: 19.9%; for `O=c1c2c(nc3nc(NCc4ccccc4Cl)[nH]n13)CCC2`: 21.9%; for `Cc1nc2nc3c(c(=O)n2[nH]1)CCC3`: -2.58%.

`Cc1nc2nc3c(c(=O)n2[nH]1)CCCC3`: the inhibition is -1.58%. The same measure for `COc1ccc(NC(=O)C2CCN(c3cc(-c4ccccc4)nc4ncnn34)CC2)cc1OC`: -9.41%; for `CCOc1ncccc1C(=O)Nc1cccc(-c2nc3cccnc3s2)c1`: 2.6%. The same measure for `CCn1c(=O)n(CC)c2cc(S(=O)(=O)Nc3c(C)cccc3C)ccc21`: -0.18%. The same measure for `O=C1/C(=C/c2ccncc2)CCc2ccccc21`: 20.6%. Take `O=C1/C(=C\c2cccnc2)CCc2ccccc21`: the inhibition is 53.9%. Under `COc1ccc(CNC(=O)C2CCN(C(=O)c3csc(Nc4ccc(C)cc4)n3)CC2)cc1` stands 9.09%. Consider `CC(CN1CCCCC1)OC(=O)/C=C/c1ccccc1` (stereo not given), for which the inhibition is 4.22%.

In the case of `CCCc1nc2c(=O)[nH]c3ccccc3c2o1`, the inhibition was -2.82%. The same measure for `CCCCc1nc2c(=O)[nH]c3ccccc3c2o1`: -3.26%; for `CC(C)N1CCc2c(sc(NC(=O)CCc3ccccc3)c2C(N)=O)C1`: 2.58%. The same measure for `c1cncc(CNc2ncnc3ccc(-c4ccc5c(c4)OCCO5)cc23)c1`: 6.78%; for `Cc1cccc(CNc2ncnc3ccc(-c4ccc5c(c4)OCO5)cc23)c1`: 4.98%. The same measure for `O=C(CN1C(=O)NC(c2ccccc2)(c2ccccc2)C1=O)N1CCCCC1`: 3.83%; for `O=C1[C@H]2[C@@H](c3ccc(F)cc3)N3C(=O)N(c4ccccc4)C(=O)[C@@]3(Cc3ccccc3)[C@H]2C(=O)N1C1CCCCC1`: -4.71%; for `Cc1cccc(C2(c3cccc(C)c3)CC2C(=O)Nc2ccc([N+](=O)[O-])cc2O)c1` (stereo not given): 8.65%. `CC1(C)CC1C(=O)Nc1ccc([N+](=O)[O-])cc1Br` (stereo not given): the inhibition is -1.2%. With `CCC(=O)NC(=S)Nc1ccc(OC)cc1OC`, the inhibition is 2.55%. Under `Cc1nc(SCC(=O)NCC2CCCO2)c2c3c(sc2n1)CCC3` (stereo not given) stands -2.08%; under `Cc1nc(SCC(=O)NCC2CCCO2)c2c(C)c(C)sc2n1` (stereo not given), -15.3%; under `O=C(CSc1nc2scc(-c3ccccc3)c2c(=O)[nH]1)NCCc1ccccc1`, -20.7%. The same measure for `O=c1[nH]c(=O)n([C@H]2C[C@H](O)[C@@H](CO)O2)cc1F`: 34.4%; for `O=c1[nH]c(=O)n(C2CCCO2)cc1Br` (stereo not given): 1.51%; for `COc1ccc(O)c(CN2CCCC(N3CCN(c4ccccc4OC)CC3)C2)c1` (stereo not given): 4.68%. Under `O=C(CCNC(=O)c1ccccc1Cl)Nc1nccs1` stands -4%. Regarding `COc1ccc(N(CC(=O)NCCc2ccccc2)C(=O)c2csnn2)cc1OC`, the inhibition is -2.24%.

Consider `COc1ccc(C2CC2/C(C)=N/OC(=O)C2CC2)cc1` (stereo not given), for which the inhibition is 68.7%. For `COc1ccc(C2CC2C(C)=O)cc1` (stereo not given), the inhibition is -4.29%. With `CC(C)(C)OC(=O)N1CCC(CC2CC(c3ccncc3)=NO2)(C(=O)O)CC1` (stereo not given), the inhibition was -6.97%. The same measure for `O=c1c2ccccc2nnn1CSc1ccc2ccccc2n1`: -1.57%. The same measure for `CSc1ccc(S(=O)(=O)NCC(=O)OCC(=O)N2CCCCC2C)cc1[N+](=O)[O-]` (stereo not given): -8.12%; for `COc1ccc(-c2nsc3c(N4CCCC4)ncnc23)cc1`: 5.98%; for `COc1ccc(-c2nsc3c(N4CCCCC4)ncnc23)cc1`: -0.13%.

`Cc1ccc(CNC(=O)Cn2cccc2C(=O)c2ccccc2C)cc1`: the inhibition is -0.89%. The same measure for `CCN(CC)S(=O)(=O)c1cccc(C(=O)N/N=C/c2ccccn2)c1`: -3.65%; for `O=C(Nc1ccc(Br)cc1Cl)c1ccc(OCC2CCCO2)cc1` (stereo not given): 3.35%; for `CCOC(=O)C1(Cc2cccc(Cl)c2)CCCN(C(=O)c2cnn(CC)c2)C1` (stereo not given): -5.14%. Regarding `CCOc1ccc(C(=O)Nc2ccc3c(c2)OCCO3)cc1`, the inhibition is 9.28%.

Take `CCOc1ccc(NC(=O)COC(=O)c2ccc3c(c2)OCCO3)cc1`: the inhibition was 9.4%. The same measure for `Cc1c(/C=N\NC(=O)c2c[nH]c3ccccc23)cnn1C`: 6.8%; for `COc1ccccc1NC(=S)N1CCN(C(=O)C2CCCO2)CC1` (stereo not given): 4.95%; for `COC(=O)c1c(NC(=O)CC2SC(N)=NC2=O)sc2c1CCCC2` (stereo not given): -10.2%. The same measure for `COC(=O)c1c(NC(=O)CC2SC(N)=NC2=O)sc2c1CCC(C)C2` (stereo not given): -3.66%; for `COc1ccc(C(=O)c2c(-c3ccc(OC)cc3)oc3ccc(-c4ccc(OC)nc4)cc23)cc1`: 64.6%. Under `CCCC12CN3CC(C)(CN(C1)C3c1ccco1)C2=O` (stereo not given) stands -1.36%; under `CCCC12CN3CC(CCC)(CN(C1)C3c1ccco1)C2=O` (stereo not given), -6.51%. Take `CN(C)CCN(Cc1ccco1)C(=O)c1oc2ccccc2c1NC(=O)COc1ccccc1`: the inhibition is 13.6%. The same measure for `Cc1ccccc1C(=O)Nc1c(C(=O)N(CCN(C)C)Cc2ccco2)oc2ccccc12`: 13.6%. As for `CN(C(=O)CSc1nnc(-c2ccncc2)n1-c1ccccc1)C1CCS(=O)(=O)C1` (stereo not given), the inhibition was -8.96%. The same measure for `O=C(NC1CCCCCC1)c1cccc(COCC(F)(F)F)c1`: -0.72%; for `C/C(=N\NC(=S)NCCc1ccccc1)c1ccc(O)cc1O`: 3.81%. Under `C/C(=N\NC(=S)NCc1ccccc1)c1ccccc1F` stands -2.93%; under `Cc1noc(C)c1S(=O)(=O)Nc1ccc(C(=O)N2CCC(C)CC2)cc1`, 8.59%; under `Cc1ccc(N2CC(C(=O)N3CCC(C(=O)Nc4nnc(C(C)(C)C)s4)CC3)CC2=O)cc1` (stereo not given), 4.69%. The same measure for `OCC1(Cc2ccc(Cl)cc2)CCN(CCCc2ccccc2)CC1`: 39.2%. For `COc1cnc(-c2ccccc2)nc1Oc1ccc(Cl)cc1C`, the inhibition is 3.24%. The same measure for `COc1cnc(-c2ccccn2)nc1Oc1ccc(Cl)cc1`: 2.17%.

What is called inhibition is the change of the read-out against control, counted positive when it falls.
